Screens (PubChem)
L major viab = reduces viability of Leishmania major promastigotes. resazurin fluorescence viability. inhibition, % at 10 µM. actives 9% (n = 200,000). AID 1063; in the data active = inhibition above about 50%;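 also: promastigotes grown with compound for 44 hours at 28 °C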
PTEN del growth = suppresses growth of cells with PTEN deletion. HCT116 PTEN-null viability, CellTiter-Glo, 60 h; hits give low values. viability, % at 10 µM. actives 1.2% (n = 140,000). AID 827;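 active = viability at or below a set limit, 4 SD under the median of all tested compounds, cut at about 3.7% in these data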;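 also: PTEN knockout HCT116 line with beta catenin targeted HCT116 as companion control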
Insulin prom up = MIN6 insulin promoter up-regulation; actives 0.3% (n = 190,000); MIN6 insulin promoter-GFP reporter, high-content imaging; hits give high values; z-score at 5 µM;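 active = z-score above 3 at 5 µM with at least 500 cells counted in the well; inconclusive = wells under 500 cells, flagged as cytotoxic or low count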
Autophagy HCS = alters autophagy in cells. MEF GFP-LC3 puncta imaging; test concentration mostly 10 µM. AID 463193. actives 0.98% (n = 190,000). calls only at 10 µM (by protocol);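 active = percentage of spot-positive cells more than 3 SD above its plate mean, without a fluorescence outlier flag or 80% toxicity; inconclusive = no clear call, values can overlap the other calls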;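 also: spot-positive cell cutoff set from DMSO-treated cells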
HCT116 bCat-KO = beta-catenin-lacking colon tumor cell growth suppression; HCT116 beta-catenin knockout viability, CellTiter-Glo, 60 h; hits give low values; viability, % at 10 µM; actives 1.5% (n = 140,000);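 active = viability at or under a set limit, the compound median less 4 SD, cut at about 6% in these data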;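 also: 0% = Hyamine 1622 control at 20 µM and 100% = untreated cell control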
Insulin prom inh = TRM-6 insulin promoter activity inhibition; TRM-6 cells (human fetal islet line), insulin promoter-eGFP reporter, imaging; reporter expression induced with tamoxifen; inhibition, % at 2 µM; actives 0.9% (n = 130,000); AID 1273;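 active = inhibition above the mean plus 3 SD, with well images judged a real hit on visual review, cut at about 60% in these data, passing the limit was not always enough; inconclusive = inhibition over the cutoff but images rejected on review; inactive = inhibition not above the cutoff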
Active calls of the source: *; i = inactive; u = inconclusive; x = no result given; + = active, no number. Only some compounds are listed: those with a hit (about 9.6% of all), similar ones and a draw of the others.

SMILES	L major viab	PTEN del growth	Insulin prom up	Autophagy HCS	HCT116 bCat-KO	Insulin prom inh
O=C1Nc2cc3c(cc2Sc2ccccc21)OCCO3	-9	95	-0.19	i	101	90*
CCN1CCN(c2cc(C)c3cc(NC(=S)N4CCN(c5ccccc5)CC4)ccc3n2)CC1	100*	x	-1.8	i	x	-53
COC(=O)C1=C(Nc2ccc(C)cc2)C=C(C)C(C(=O)OC)C1c1cccc(OC)c1 (centres undefined)	45	22	x	i	23	-11
COc1cccc(/C=N/NC(=O)c2ccc(CN3c4cccc5cccc(c45)S3(=O)=O)cc2)c1	82*	84	-0.03	i	90	-38
O=C(Nc1cccc(S(=O)(=O)NCc2ccco2)c1)c1cc(-c2ccc(F)cc2)nc2ccccc12	98*	21	-0.45	i	28	15
O=[N+]([O-])c1ccc(N/N=C/c2sc(N3CCOCC3)nc2-c2ccccc2)c(S(=O)(=O)Nc2ccc(Cl)cc2)c1	66*	x	u	+	x	-488
Nc1c(C(=O)O)sc2nc(-c3ccccc3)cc(-c3ccccc3)c12	x	x	4.6*	x	x	x
C=CCOc1c(Br)cc(CNc2ccc(NC(=O)C(C)C)cc2)cc1OCC	97*	17	-0.43	i	20	x
CCOC(=O)C1CCCN(S(=O)(=O)Cc2ccccc2)C1 (centres undefined)	-7	98	-1.1	i	96	-57
CCOc1ccc(C(=O)N/N=C/c2cccc3cccnc23)cc1	98*	8	-0.21	i	10	3
Cc1cccc2cc(CN(Cc3cccnc3)C(=O)c3ccncc3)c(=O)[nH]c12	-7	112	-0.57	i	94	25
COc1cc2c(cc1OC)C(c1ccccc1)N(C(=O)CSCC(=O)O)CC2 (centres undefined)	-6	x	-0.5	i	x	x
CC(C)(C)NS(=O)(=O)c1cc(C(=O)Nc2sccc2C#N)ccc1Cl	54*	86	0.34	i	83	0
O=C(COc1ccc(Cl)cc1Cl)Nc1nc2n(n1)C(c1ccccc1)CC(=O)N2 (centres undefined)	-8	97	1.6	i	98	x
CC12CCC(C(=O)N3CCOCC3)([C@H](Br)C1=O)C2(C)C (some centres undefined)	x	x	-0.83	x	x	x
O=S(=O)(C/C(=C/CO)S(=O)(=O)c1ccccc1)c1ccccc1	55*	105	0.55	i	96	x
CCOC(=O)c1[nH]c(C)c(C(=O)O)c1C	-24	105	-0.43	i	108	14
O=C(NCCCN1CCOCC1)c1sc2cc(Cl)ccc2c1Cl	92*	x	-0.66	i	x	8
COc1ccc(C(=O)Cc2ccc(F)cc2)c(OC)c1	-9	97	-0.05	i	103	-17
Cc1cccc(Oc2nccc(C(F)(F)F)c2C(=O)Nc2ccc(F)cc2F)c1	x	x	3.6*	x	x	x
Cc1ccc(-c2oc3ccccc3c(=O)c2O)cc1	-15	17	-1.4	+	22	x
O=C(NNc1ccc(Cl)cc1)C1CCC1	x	x	-0.55	x	x	x
c1ccc2c(Nc3ccc4c(c3)OCCO4)c3c(nc2c1)CCC3	88*	x	-1.3	i	x	x
N#CC(C(=O)NC1CCCCC1)c1nc2ccccc2nc1N1CCN(c2ccc(F)cc2)CC1 (centres undefined)	-5	91	-0.02	+	79	x
COc1cccc(C2=NO[C@@H]3C(=O)N(c4ccc5c(c4)OCCO5)C(=O)[C@H]23)c1OC	-4	95	-0.43	i	114	80*
SMILES	L major viab	PTEN del growth	Insulin prom up	Autophagy HCS	HCT116 bCat-KO	Insulin prom inh
Cn1nccc1C(=O)Nc1ccn(C23CC4CC(CC(C4)C2)C3)n1	53*	31	0.16	i	22	-18
O=C(NN=C1CCCC1)c1ccn[nH]1	14	103	0.28	i	94	26
CN1C/C(=C/c2cccnc2)C(=O)/C(=C/c2cccnc2)C1	100*	2.1*	-2.6	i	2.1*	-68
Cc1ccc(/C=N/NC(=O)CN(Cc2ccccc2)S(=O)(=O)c2ccc3c(c2)OCCO3)cc1	95*	89	-0.22	i	86	10
O=C(O)C(=O)/C(=C\c1ccc([N+](=O)[O-])cc1)c1ccc2ccccc2n1	-1	x	0.4	i	x	x
COc1cc(S(=O)(=O)NC2CCCC2)c(OC)cc1Cl	2	82	x	i	92	27
O=C(O)c1cccc(NC(=S)NC(NC(=O)c2cccc([N+](=O)[O-])c2)C(Cl)(Cl)Cl)c1 (centres undefined)	x	x	-0.25	x	x	x
Clc1ccc(Cn2c(-c3cccnc3Cl)nc3ccccc32)cc1	46	71	0.29	i	74	x
O=C(NC(=S)NCCO)c1sc2ccccc2c1Cl	63*	x	1.2	i	x	44
Cc1cc(/C=C2/SC(=S)N(c3ccc([N+](=O)[O-])cc3)C2=O)c(C)n1-c1cccnc1	91*	15	u	i	12	-119
CN1CC(=O)N(CC(=O)Nc2ccc(Cl)c(C(F)(F)F)c2)C1=O	-8	90	0.55	i	87	29
CC1CCCCN1CC(O)COCCC12CC3CC(CC(C3)C1)C2 (centres undefined)	94*	x	-0.52	+	x	x
CN1CCN(c2ccccc2NC(=O)c2ccc(-c3ccc(Cl)cc3Cl)o2)CC1	99*	7	0.69	i	5.5*	3
S=C(Nc1ccccc1)N1N=C(c2cccs2)CC1c1cccs1 (centres undefined)	74*	x	-0.56	i	x	x
CC1CCN(CC(=O)n2c3c(c4ccccc42)CCCC3)CC1	5	93	0.39	i	94	57
CN=C1c2cc3cc(OC)ccc3n2CCN1Cc1ccccc1	23	15	-0.98	+	19	15
CCOC(=O)C(C)Oc1ccccc1C1NC(=O)NC(C)=C1C(=O)Nc1ccc(C)c(C)c1 (centres undefined)	76*	100	0.36	i	95	-4
Cc1onc(-c2ccccc2)c1C(=O)Nc1ccccc1N1CCOCC1	69*	86	0.98	i	84	-25
N#C/C(=N\Nc1ccccc1)C(N)=S	x	x	-0.11	x	x	x
Clc1ccc(N=c2ssnc2Cl)cc1	-7	80	x	i	86	62
O=C(Nc1ccc2nc(-c3ccc4nc[nH]c4c3)[nH]c2c1)c1cccs1	23	102	-0.26	i	96	50
Cc1ccnc(SCC(=O)c2ccc([N+](=O)[O-])cc2)n1	4	103	0.27	i	100	x
O=C(Nc1cccc(Cl)c1)OCc1cnc(Cl)s1	26	84	-0.49	i	102	-7
CC1=NN(c2nc(-c3ccc(C)cc3)cs2)C(=O)C1N=Nc1cccc(O)c1 (centres undefined)	39	x	-0.58	i	x	x
CCOC(=O)c1oc2ccccc2c1CN1CCN(C)CC1	-2	100	0.2	i	82	38
CCCOc1ccc([N+](=O)[O-])cc1C1NC(=S)NC(c2ccccc2)=C1C(=O)OCC (centres undefined)	100*	67	-0.33	i	67	0
O=C(O)CCC(=O)Nc1ccc(Sc2ccc([N+](=O)[O-])cc2)cc1	51*	95	-0.31	i	106	-50
